Bioassay records deposited in PubChem BioAssay by Center for Chemical Genomics, University of Michigan.
CDC25B CDK2 inh – primary biochemical HTRF screen for blockers of M-phase inducer phosphatase 2 binding to CDK2/cyclin A; P30305+P24941; HTRF CDC25B-CDK2/CyclinA binding, anti-His/anti-Flag; stronger effect = higher value; z-score (no concentration beside the values); 94,000 tested, 0.72% active; AID 1259370, 2018; in the data active = z-score above about 3.2
TAR Tat displ – TAR RNA-Tat peptide displacers, HIV-1, primary screen, biochemical, FRET, FAM/TAMRA-labeled Tat; HIV-1 TAR RNA, Tat peptide displacement FRET; stronger effect = higher value; 100,000 tested, 0.6% active; z-score (concentration not given with the values); active = z-score of 3 or more in at least 2 runs
The depositor's hits bear a star; x = no result shown. Compounds with a hit are over-represented: about 0.93% of the library has one in this group of screens.

SMILES | CDC25B CDK2 inh | TAR Tat displ
CCOc1ccc(-c2n[nH]c3c2cnc2cc4c(cc23)OCCO4)cc1 | 15* | 17*
CS(=O)(=O)Nc1cccc(C2=NN(C(=O)c3cccs3)C(c3cccc(F)c3)C2)c1 (configuration not stated) | -3.2 | x
COc1ccc(OC)c(C2CC(=O)N3CN(c4ccc(F)cc4)CSC3=C2C#N)c1 (configuration not stated) | 4* | -2.1
CCN(CC)C(=O)c1oc2ccccc2c1NC(=O)C(C)(C)C | x | 0.42
Cc1c(-c2nsc(NC(=O)c3cccs3)n2)nnn1-c1ccccc1Cl | x | 0.44
O=c1cc2nc(-c3cccs3)nc(SCc3ccc(Br)cc3)n2[nH]1 | x | 27*
O=C1C[C@@H](c2ccc(O)c(O)c2)Oc2c1ccc(O[C@@H]1O[C@H](CO)[C@@H](O)[C@H](O)[C@H]1O)c2O | x | 17*
COCCCNC(=O)CCC(=O)N1CCCn2nc(C)cc21 | x | 2.3
CCOC(=O)c1nc2ccccc2nc1C | x | 1.5
Cc1ccc(NS(=O)(=O)c2cc3[nH]c4c(c3cc2C)C(=O)CCC4)cc1C | x | 0.48
Cc1cc(=O)cc(C)n1-c1ccc(C(=O)O)cc1 | 0.84 | -1.7
COc1ccc(CCNc2sc(S(C)(=O)=O)nc2S(=O)(=O)c2ccc(Cl)cc2)cc1 | -8 | -0.6
COc1ccc(C2CC(=O)N3CN(C4CCCC4)CSC3=C2C#N)cc1 (configuration not stated) | 5.5* | 0.43
O=C(CN1C(=O)c2ccc([N+](=O)[O-])cc2C1=O)Nc1ccc2ccccc2c1 | 6.7* | x
Cc1ccccc1N1CSC2=C(C#N)C(c3ccccc3)CC(=O)N2C1 (configuration not stated) | 5.4* | -1.6
COc1ccc(NC(=O)CN2N=NC3C(=O)N(c4ccc(F)c(Cl)c4)C(=O)C32)c(OC)c1 (configuration not stated) | x | 0.07
CC1CCN(CC(O)Cn2ccc3ccccc32)CC1 (configuration not stated) | -0.29 | 1.6
O=C(c1cnn2cc(Br)cnc12)N1CCCC1c1cccc(F)c1 (configuration not stated) | 0.57 | 30*
O=c1c(O)cccc2c([C@H]3Oc4cc(O)cc(O)c4C[C@H]3O)cc(O)c(O)c12 | x | 12*
CN(CC(=O)N1CCc2ccccc2C1)S(=O)(=O)c1ccc2c(c1)CCCC(=O)N2 | x | 0
COC(=O)C1C(=O)C2=C(CC1C)NC(C)=C(C(=O)OC(C)C)C2c1cccc(Cl)c1 (configuration not stated) | 0.14 | 0.75
Cc1cc(NC(=O)c2onc(C)c2Cl)no1 | -0.37 | x
CC(C)CNc1nc2c(c(=O)n(C)c(=O)n2C)n1Cc1ccc(Br)cc1 | -0.4 | x
NC(=O)c1nc(Nc2ccccc2)sc1NC(=O)Cc1cccs1 | x | -0.59
CC(C)NC(=O)c1sc(=S)n2c1[nH]c(=O)c1ccc(C(=O)NCCCN3CCCC3=O)cc12 | x | 8.5*
SMILES | CDC25B CDK2 inh | TAR Tat displ
CCn1c(SCC(=O)Nc2nc3ccccc3s2)nnc1-c1cc2ccccc2o1 | x | 1.9
COc1ccc(S(=O)(=O)c2c(C(=O)c3ccc(C)cc3)cnc3cc4c(cc23)OCCO4)cc1 | 6.7* | 0.27
COc1ccc(N2CSC3=C(C#N)C(c4ccc(O)c(OC)c4)CC(=O)N3C2)c(OC)c1 (configuration not stated) | 3.5* | -4.1
Clc1ccccc1/C=C/c1nn2c(-c3ccco3)nnc2s1 | 3.2 | 19*
CN(C)CCCN(C(=O)c1ccc2ncsc2c1)c1nc2c(F)cccc2s1 | x | 1.9
O=C1CC(c2ccco2)Cc2[nH]c(=O)c(-c3nc(-c4cccc(Cl)c4)cs3)cc21 (configuration not stated) | 9.4 | 6.6
COc1ccccc1C1C(C(=O)OC(C)C)=C(C)Nc2nnnn21 (configuration not stated) | -1 | 0.93
C/C(=C\c1ccccc1)c1nnc2[nH]c(=O)n(C)c(=O)c2n1 | -0.65 | 19*
CO/N=C(/C(=O)N[C@@H]1C(=O)N2C(C(=O)O)=C(COC(C)=O)CS[C@H]12)c1csc(N)n1 | x | 1.4
NC(CO)C(=O)NNCc1ccc(O)c(O)c1O (configuration not stated) | -1.5 | 13*
COc1ccccc1/C=C/c1nn2c(Cc3ccccc3)nnc2s1 | 0.3 | 2.5
O=C(c1n[nH]c2c1CCCC2)N1CCOCC1 | -1.4 | x
O=C1OC2(O)C3C4C=CC(C4)C3C(=O)N2c2c(Br)cc(Br)cc21 (configuration not stated) | -1.3 | x
Cc1cc(C)n(CC(=O)NCc2ccc3c(c2)OCO3)c(=O)c1C#N | x | 1
O=C(O)C1CCCN1c1ncc(Cl)cc1[N+](=O)[O-] (configuration not stated) | x | -13
CC(C)(C)c1ccc(NC(=O)N2CCN(CCN3CCOCC3)CC2)cc1 | -0.72 | x
N[C@H](CO)C(=O)O | -0.64 | x
Cn1c(=O)[nH]c2nnc(-c3ccc4c(c3)OCO4)nc2c1=O | -1.3 | -0.58
Cc1csc2nc(CSc3nc4sc5c(c4c(=O)n3C)CCCC5)cc(=O)n12 | -0.84 | -1.1
COc1ccc2c(C(=O)O)cc(=O)[nH]c2c1 | -1.2 | -0.28
Cc1cc(C)cc(Nc2nc3ccc(Cl)cc3n3nnnc23)c1 | -2.7 | -0.88
